# Experimental data as given in the OligoGym collection.
# Biological target: FABP9
# Experiment: pooled miR-30 sensor sort-seq; sequence = guide strand
# Details: shRNA
# Further: reference of the scale not given here.
row,Sequence,sensor-assay potency score (higher = more potent)
1,TTTCTTTTGATTGTTGTCTCTT,0.171
2,TTACTTTCCGGTTGTCTGCTGT,-0.00906
3,AACACTAATAGTTACTGTCGGT,-0.48
4,TGTCCTGGAAAGAACTTTCTGT,-0.208
5,TTCTTTTGATTGTTGTCTCTTT,-0.11
6,TATGGTGCTCTTTACTTTCCGG,-0.345
7,TTACATTCCACTACCATTTTTT,-0.986

# Biological target: FAM103A1
# Experiment: as above
# Details: shRNA
row,Sequence,sensor-assay potency score (higher = more potent)
1,AACATCTCTTCAAACTTTGGAA,-0.553
2,TACTAGCAAACATCTCTTCAAA,-1.05
3,TTGTCTTGCAACCGATTGCCTC,-1.09
4,ATAATGTCCATATTGCTGGGGA,-0.0469
5,TGTCTGTTGTCTTGCAACCGAT,-1.2
6,TCTACTAGCAAACATCTCTTCA,-0.435
7,TTCTTGTCTGTGTTGCGGGTAG,-0.368
8,TTTCTGTGAATCTACTAGCAAA,-1.27
9,ATCTACTAGCAAACATCTCTTC,-0.234
10,TTGTCATTTTCTGTGAATCTAC,-0.838
11,TTTTCTGTGAATCTACTAGCAA,-0.323
